A short description of assay [1]: cAMP Responsive Elements (CRE) small molecule antagonists, cell-based qHTS assay: qHTS cell viability counter screen (AID 2060913). Note: nearly all actives have a fitted effect of over 40% in size. A digest of the protocol: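 CRE-bla HEK293T cells were seeded in assay medium with 10% dialyzed FBS, incubated 18 hrs at 37 C, then exposed to compounds plus 0.25 uM final NKH477 for 3 hrs. Viability was read by CellTiter-Glo luminescence after 30 min, in the same wells.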

Assay [2] can be described thus: cAMP Responsive Elements (CRE) small molecule agonists, cell-based qHTS assay: qHTS cell viability counter screen (AID 2060914). Note: nearly all actives have a fitted effect of over 50% in size. A digest of the protocol: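 Cells are seeded and incubated 18 h, treated with compounds in DMSO for 3 h, read for the bla reporter, then given CellTiter-Glo; luminescence is measured after 30 min at room temperature.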
For orientation: qHTS replaces the single test concentration by a dilution series.

Each structure is given as a SMILES string. Results filed as inconclusive are left out. Entries that show only a call come without a potency. Values without a mark were called inactive. Calls of active or inactive are those of the source. Calls come from the whole dose curve; as a rule, active = well fitted cell-killing curve with a large enough effect in the repeat runs; inconclusive = weak or mixed curves, or effect the other way; inactive = flat fitted curve, though single readings scatter.

Consider `C/C(=N/NC(=O)c1ccncc1)C(=O)O`, for which the Potency entry in assay [1] and in assay [2] was “inactive” in each case.

Take `CC(=O)N(CC(O)CN(C(C)=O)c1c(I)c(C(=O)NCC(O)CO)c(I)c(C(=O)NCC(O)CO)c1I)c1c(I)c(C(=O)NCC(O)CO)c(I)c(C(=O)NCC(O)CO)c1I` (stereo not drawn): the Potency result in assay [1] and in assay [2] was “inactive” each time.

For `Cc1ccc(S(=O)(=O)O)cc1`, the Potency entry in assay [1] and in assay [2] was “inactive” in each case.

On to `COc1cc(-c2ccc(=O)[nH]n2)ccc1OC(F)F`, for which the Potency entry in assay [1] and in assay [2] was “inactive” in each case.

Consider `Cc1ncc([N+](=O)[O-])n1C`, for which the Potency result in assay [1] and in assay [2] was “inactive” each time.

With `C=C(C)C(=O)OCCCCCC`, the Potency entry in assay [1] and in assay [2] was “inactive” throughout.

Take `CC1(C)C(=O)N(Cl)C(=O)N1Cl`: the Potency entry in assay [1] and in assay [2] was “inactive” each time.

Turning to `CO[Si](CCC1CCC2OC2C1)(OC)OC` (stereo not drawn), the Potency entry in assay [1] and in assay [2] was “inactive” in each case.

For the compound `CC(=O)OC[C@H]1O[C@@H](OC(C)=O)[C@H](OC(C)=O)[C@@H]1OC(C)=O`, the Potency entry in assay [1] and in assay [2] was “inactive” in each case.

Regarding `CN1CC(=O)N/C1=N/C(=O)Nc1cccc(Cl)c1`, the Potency entry in assay [1] and in assay [2] was “inactive” throughout.

`CC(C)CC(C)CC(C)CC(C)COC(=O)c1ccccc1C(=O)OCC(C)CC(C)CC(C)CC(C)C` (stereo not drawn): the Potency entry in assay [1] and in assay [2] was “inactive” each time.

Regarding `CCCn1cc[n+](C)c1C`, the Potency entry in assay [1] and in assay [2] was “inactive” throughout.

As for `CN(C)c1ccc(C=O)cc1`, the Potency entry in assay [1] and in assay [2] was “inactive” each time.

For the compound `COc1cc(-c2ccc(N=C=O)c(OC)c2)ccc1N=C=O`, the Potency result in assay [1] and in assay [2] was “inactive” in each case.

For `CC(=O)c1ccc(C)cc1`, the Potency result in assay [1] and in assay [2] was “inactive” in each case.

For the compound `CCCCC(CC)COC(=O)CS` (stereo not drawn), the Potency entry in assay [1] and in assay [2] was “inactive” in each case.

Consider `Cc1ccc(-c2cc(C(F)(F)F)nn2-c2ccc(S(N)(=O)=O)cc2)cc1`, for which the Potency result in assay [1] and in assay [2] was “inactive” each time.

Regarding `C=CC/C=C/C`, the Potency result in assay [1] and in assay [2] was “inactive” throughout.

In the case of `CC1=C(O)C(=O)CO1`, the Potency entry in assay [1] and in assay [2] was “inactive” in each case.

For the compound `CN1CCC(=C2c3ccccc3Sc3ccccc32)CC1`, the Potency result in assay [1] and in assay [2] was “inactive” in each case.

Regarding `CC1(C)CC(N)CC(C)(CN)C1` (stereo not drawn), the Potency result in assay [1] and in assay [2] was “inactive” throughout.

In the case of `CN(CCOc1ccc(CC2SC(=O)NC2=O)cc1)c1ccccn1` (stereo not drawn), the Potency entry in assay [1] and in assay [2] was “inactive” in each case.

Take `CC(COc1ccccc1)N(CCCl)Cc1ccccc1` (stereo not drawn): the Potency result in assay [1] and in assay [2] was “inactive” each time.

For the compound `O=C(Cl)c1cc(C(=O)Cl)cc(C(=O)Cl)c1`, the Potency result in assay [1] and in assay [2] was “inactive” throughout.

Regarding `CC(C)(C)c1cc(Cc2cc(C(C)(C)C)c(O)c(C(C)(C)C)c2)cc(C(C)(C)C)c1O`, the Potency entry in assay [1] and in assay [2] was “inactive” each time.

Take `COC(=O)CS`: the Potency entry in assay [1] and in assay [2] was “inactive” each time.

For `O=C1OC2(c3cc(Br)c(O)c(Br)c3Oc3c2cc(Br)c(O)c3Br)c2c(Cl)c(Cl)c(Cl)c(Cl)c21`, the Potency result in assay [1] and in assay [2] was “inactive” throughout.

On to `Cc1ccc(C)c(OCCCC(C)(C)C(=O)O)c1`, for which the Potency result in assay [1] and in assay [2] was “inactive” throughout.

As for `OC[C@H]1O[C@@H](O[C@H]2[C@H](O)[C@@H](O)[C@H](O)O[C@@H]2CO)[C@H](O)[C@@H](O)[C@H]1O`, the Potency entry in assay [1] and in assay [2] was “inactive” in each case.

For the compound `O=C(O)/C=C(\CC(=O)O)C(=O)O`, the Potency result in assay [1] and in assay [2] was “inactive” throughout.

In the case of `CC(=O)NS(=O)(=O)c1ccc(N)cc1`, the Potency entry in assay [1] and in assay [2] was “inactive” throughout.

For the compound `OC1OC[C@@H](O)[C@H](O)[C@H]1O` (stereo partly drawn), the Potency result in assay [1] and in assay [2] was “inactive” each time.

On to `CC(=O)OC1CCC(C(C)(C)C)CC1` (stereo not drawn), for which the Potency result in assay [1] and in assay [2] was “inactive” throughout.

For `O=C(CCS)OCC(COC(=O)CCS)(COC(=O)CCS)COC(=O)CCS`, the Potency result in assay [1] and in assay [2] was “inactive” in each case.

On to `O=C1Nc2cc(Cl)ccc2Oc2ccccc21`, for which the Potency result in assay [1] and in assay [2] was “inactive” each time.

Consider `CCCCCC1CCCC(=O)O1` (stereo not drawn), for which the Potency entry in assay [1] and in assay [2] was “inactive” throughout.

On to `CN1C(=O)c2ccccc2C1=O`, for which the Potency entry in assay [1] and in assay [2] was “inactive” in each case.

Regarding `COc1ccc2cc([C@H](C)C(=O)O)ccc2c1`, the Potency entry in assay [1] and in assay [2] was “inactive” each time.

With `Cc1cccc([N+](=O)[O-])c1C(=O)O`, the Potency entry in assay [1] and in assay [2] was “inactive” in each case.

Take `CC1=CP(=O)(c2ccccc2)CC1` (stereo not drawn): the Potency entry in assay [1] and in assay [2] was “inactive” in each case.

For the compound `CCC1(C)CC(=O)NC1=O` (stereo not drawn), the Potency result in assay [1] and in assay [2] was “inactive” throughout.

`COc1cc(C(=O)NC2CCCNC2)cc(OC)c1OC` (stereo not drawn): the Potency result in assay [1] and in assay [2] was “inactive” throughout.

On to `COc1ccc(-c2coc3cc(O)ccc3c2=O)cc1`, for which the Potency entry in assay [1] and in assay [2] was “inactive” throughout.

Take `CN1CCCC1`: the Potency entry in assay [1] and in assay [2] was “inactive” throughout.

In the case of `NC1CCCCC1`, the Potency entry in assay [1] and in assay [2] was “inactive” each time.

As for `Oc1ccc2c(c1)-c1ccccc1C2`, the Potency entry in assay [1] and in assay [2] was “inactive” in each case.

`COc1ccccc1NC(=O)CC(C)=O`: the Potency result in assay [1] and in assay [2] was “inactive” each time.

As for `Cc1ccc(N=Nc2c(O)ccc3ccccc23)c(C)c1`, the Potency entry in assay [1] and in assay [2] was “inactive” throughout.

In the case of `CC(=O)OCC(=O)NCCCOc1cccc(CN2CCCCC2)c1`, the Potency result in assay [1] and in assay [2] was “inactive” throughout.

The values above are taken from PubChem BioAssay (Tox21).
